# In PubChem BioAssay (Tox21):
# Values joined by “and” are separate entries in the source; they are usually repeats but may differ in a detail not shown here. Identical values can stand only once. Results filed as inconclusive are left out. Active and inactive are the calls of the source. Calls come from the whole dose curve; as a rule, active = well fitted cell-killing curve with a large enough effect in the repeat runs; inconclusive = weak or mixed curves, or effect the other way; inactive = flat fitted curve, though single readings scatter.
# Test: qHTS assay to identify small molecule that activate the aryl hydrocarbon receptor (AhR) signaling pathway - cell viability counter screen (AID 743086); note: nearly all actives have a fitted effect of over 45% in size;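 for viability change, negative = cytotoxic: HepG2 liver cells carrying the AhR DRE luciferase reporter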
# Conditions: HepG2-AhR-luc viability, CellTiter-Fluor, 24 h; series mostly up to 70.3 µM; viability change, negative = cytotoxic: at the top concentration
# Text: U.S. Tox21 Program National Center for Advancing Translational Sciences [NCATS] NIH Chemical Genomics Center [NCGC] U.S. Environmental Protection Agency [EPA] National Institutes of Environmental Health Sciences [NIEHS] National Toxicology Program [NTP] U.S. Food and Drug Administration [FDA] Tox21 Assay overview: The Aryl hydrocarbon Receptor (AhR), a member of the family of basic helix-loop-helix transcription factors, is crucial to adaptive responses to environmental changes. AhR mediates cellular responses to environmental pollutants such as aromatic hydrocarbons through induction of phase I and II enzymes but also interacts with other nuclear receptor signaling pathways A cell based HepG2-AhR-luc assay (HG2L7.5c1 cell line, developed by Dr. Michael S. Denison, University of California at Davis) was used to assess the activation of AhR. HepG2 (human hepatocellular carcinoma) cells were stably transfected with an Ah receptor-responsive firefly luciferase reporter gene plasmid containing 20 dioxin responsive elements and luciferase reporter gene. Increased luciferase activity can be used to identify the compounds that induce AhR activation. The cytotoxicity of the compounds screened against the HepG2-AhR-luc cell line was tested in parallel by measuring the cell viability using CellTiter-Fluor assay in the same wells.
# Tox21 Assay Protocol Summary: 4000 cells in 5 uL/well were dispensed into white wall/solid bottom 1536-well plates using a Multidrop Combi (Thermo Fisher Scientific Inc., Waltham, MA) dispenser. After the assay plates were incubated at 37C for 5 h, 23 nL of compound or DMSO vehicle was transferred to the assay plates by a pintool station (Kalypsys, San Diego, CA). The plates were incubated at 37C for 24 hr. For cell viability measurement, 1 ul/well of CellTiter-Fluor reagent (Promega, Madison, WI) was added into the assay plates using a Flying Reagent Dispenser (FRD) (Aurora Discovery, CA),and then the assay plates were incubated at 37C for 30 min. The fluorescence intensity in the plates was measured using a ViewLux plate reader (PerkinElmer, Shelton, CT), followed by the addition of 4 uL of ONE-Glo Luciferase Assay reagent (Promega) using an FRD (Aurora Discovery). After the assay plates were incubated at room temperature for 30 min, luminescence intensity was measured using a ViewLux plate reader (Perkin Elmer).
# % is set by controls: 0 for no effect and ±100 for the full control effect; potency is the fitted concentration of half-maximal effect.
Compound,"viability change, negative = cytotoxic",Potency
CC(C)(C)NCC(O)CSc1nc(-c2ccc(C(N)=O)s2)cs1 (stereo not given),-2.49% (inactive),
C[C@@](Cc1ccc(O)c(O)c1)(NN)C(=O)O,0.938% (inactive),
CS(=O)(=O)OCC(O)C(O)COS(C)(=O)=O (stereo not given),2.76% (inactive),
N#CC(c1ccc(Cl)cc1)c1c(Cl)cc(-n2ncc(=O)[nH]c2=O)cc1Cl (stereo not given),-29.6% (inactive),
CC(=O)[C@]1(O)Cc2c(O)c3c(c(O)c2[C@@H](O[C@H]2C[C@H](N)[C@H](O)[C@H](C)O2)C1)C(=O)c1c(O)cccc1C3=O,,4.73 µM (active) and 13.3 µM (active)
C=C(NC(=O)C(=C)NC(=O)c1csc(C2=N[C@@H]3c4csc(n4)[C@H]4NC(=O)c5csc(n5)[C@H]([C@](C)(O)[C@@H](C)O)NC(=O)[C@H]5CSC(=N5)C(=CC)NC(=O)C([C@@H](C)O)NC(=O)c5csc(n5)[C@]3(CC2)NC(=O)[C@H](C)NC(=O)C(=C)NC(=O)[C@H](C)NC(=O)C([C@@H](C)CC)NC2C=Cc3c([C@H](C)O)cc(nc3C2O)C(=O)O[C@@H]4C)n1)C(N)=O (stereo not given in full),-19.5% [at 32.5 µM] (inactive),
NC(=S)N=Nc1ccc(NN=C(N)N)cc1,,29.8 µM (active)
C[C@H](O)[C@H](O)[C@H]1CNc2nc(N)[nH]c(=O)c2N1,13.2% (inactive),
CCCCc1cc2c(=O)c(C(=O)OC)c[nH]c2cc1OCc1ccccc1,20.4% (inactive),
CN(C)c1ccc(C(=C2C=CC(=[N+](C)C)C=C2)c2c(O)c(S(=O)(=O)[O-])cc3cc(S(=O)(=O)O)ccc23)cc1,,26.6 µM (active)
O=C(O)c1ccc(NC(=O)[C@H](Cc2ccc(O)cc2)NC(=O)c2ccccc2)cc1,-0.921% (inactive),
COc1ccc(C[C@@H](C)NC[C@H](O)c2ccc(O)c(NC=O)c2)cc1,-11.5% (inactive),
CCCCCc1ccc(C)cc1O,-18.5% (inactive),
O=C(O)COc1ccc(CCNS(=O)(=O)c2ccccc2)s1,-8.35% (inactive),
Cc1cc(-c2ccc(N=Nc3c(S(=O)(=O)O)cc4cc(S(=O)(=O)O)cc(N)c4c3O)c(C)c2)ccc1N=Nc1c(S(=O)(=O)O)cc2cc(S(=O)(=O)O)cc(N)c2c1O,,15 µM (active)
O=[N+]([O-])c1ccc(Oc2ccc(N=C=S)cc2)cc1,-0.839% (inactive),
CCN(CC)CCOc1ccc2nc(N(C)C)sc2c1,-7.97% (inactive),
CO[C@@]1(NC(=O)C2SC(=C(C(N)=O)C(=O)O)S2)C(=O)N2C(C(=O)O)=C(CSc3nnnn3C)CS[C@@H]21 (stereo not given in full),3.83% [at 32.5 µM] (inactive),
CCCCCCCCCCCCCCCCSCC(COC)COP(=O)([O-])OCC[N+](C)(C)C (stereo not given),-1.31% (inactive),
CC#CCC(C)[C@H](O)/C=C/[C@@H]1[C@H]2C/C(=C/CCCC(=O)O)C[C@H]2C[C@H]1O (stereo not given in full),-2.47% (inactive),

Compound,"viability change, negative = cytotoxic",Potency
CC(=O)Oc1c(C)cc(OCC(O)CNC(C)C)c(C)c1C (stereo not given),-2.99% (inactive),
CO/N=C(\C(=O)N[C@@H]1C(=O)N2C(C(=O)O)=C(CSC(=O)c3ccco3)CS[C@H]12)c1csc(N)n1,-0.64% (inactive),
NNc1nnc(Cc2ccncc2)c2ccccc12,1.59% (inactive),
CC(=O)Nc1ccc(OC(=O)c2ccccc2O)cc1,14.9% (inactive),
c1cnc2cc3c(cc2n1)[C@@H]1CNC[C@H]3C1,-21% (inactive),
OC(CN1CCCCC1)c1cc(-c2ccccc2)on1 (stereo not given),1.04% (inactive),
Clc1ccc(COC(Cn2ccnc2)c2ccc(Cl)cc2Cl)c(Cl)c1 (stereo not given),-9% [at 32.5 µM] (inactive),
Cn1cc(NC(=O)c2cc(NC(=O)c3cc(NC=O)cn3C)cn2C)cc1C(=O)NCCC(=N)N,7.02% (inactive),
CCCC1([C@H](O)C/C=C/[C@H]2[C@H](O)CC(=O)[C@@H]2CCCCCCC(=O)OC)CCC1,-2.22% (inactive),
CN[C@@H]1[C@@H](O)[C@@H](O[C@@H]2[C@@H](O)[C@H](O[C@H]3O[C@H](CN)[C@@H](O)[C@H](O)[C@H]3O)[C@@H](N)C[C@H]2NC(=O)C(O)CN)OC[C@]1(C)O (stereo not given in full),0.562% (inactive),
CC(C)=CCC/C(C)=C/C=C/C(C)=C/C=C/C(C)=C/C=C/C=C(C)/C=C/C=C(C)/C=C/C=C(\C)CCC=C(C)C,-1.41% (inactive),
O=C1NCCN1c1ncc([N+](=O)[O-])s1,-9.02% [at 32.5 µM] (inactive),
CCOC(=O)CCC(=O)O[C@H]1[C@H](O[C@@H]2[C@@H](C)[C@H](O[C@H]3C[C@@](C)(OC)[C@@H](O)[C@H](C)O3)[C@@H](C)C(=O)O[C@H](CC)[C@@](C)(O)[C@H](O)[C@@H](C)C(=O)[C@H](C)C[C@@]2(C)O)O[C@H](C)C[C@@H]1N(C)C,10.8% (inactive),
C/C1=C2N=C(/C=C3N=C(/C(C)=C4\[N-]C(C(CC(N)=O)C4(C)CCC(=O)NCC(C)OP(=O)([O-])OC4C(CO)OC(n5cnc6cc(C)c(C)cc65)C4O)C4(C)N=C1C(CCC(N)=O)C4(C)CC(N)=O)C(CCC(N)=O)C\3(C)C)C(CCC(N)=O)C/2(C)CC(N)=O.[CH3-].[Co+3] (stereo not given),,26.6 µM (active)
COC(=O)[C@H]1[C@H]2C[C@@H]3c4[nH]c5cc(OC)ccc5c4CCN3C[C@H]2C[C@@H](OC(=O)/C=C/c2cc(OC)c(OC)c(OC)c2)[C@@H]1OC,3.47% [at 32.5 µM] (inactive),
O=C(O)CCC/C=C\C[C@@H]1[C@@H](/C=C/[C@@H](O)COc2cccc(C(F)(F)F)c2)[C@H](O)C[C@@H]1O,-1.19% (inactive),
C[C@]12CC[C@@H]3c4ccc(O)cc4CC[C@H]3[C@@H]1CC[C@@H]2OP(=O)(O)O,10.5% (inactive),
CC(C)(C)NC[C@H](O)COc1ccccc1C1CCCC1,-14.3% [at 32.5 µM] (inactive),
CC(C)(CO)[C@@H](O)C(=O)NCCC(=O)NCCSSCCNC(=O)CCNC(=O)[C@H](O)C(C)(C)CO,7.78% (inactive),
COc1cc2c(cc1OC)[C@@H](c1ccccc1)CN(C)CC2,-24% (inactive),
